Records with an inconclusive call do not appear. Values without a mark were called inactive. Activity calls are given as the source filed them. Calls follow the shape of the dose curve; as a rule, active = well fitted cell-killing curve with a large enough effect in the repeat runs; inconclusive = weak or mixed curves, or effect the other way; inactive = no such curve, though single readings can be large or run the other way.
Assay: qHTS assay to identify small molecule antagonists of the glucocorticoid receptor (GR) signaling pathway - cell viability counter screen (AID 720693); also: nearly all actives have a fitted effect of over 55% in size
Settings: GR-bla HeLa viability, CellTiter-Glo luminescence, 18 h, with 5 nM dexamethasone present; series mostly up to 58.5 µM; viability change, negative = cytotoxic: at the top concentration
Description: National Center for Advancing Translational Sciences [NCATS]
NIH Chemical Genomics Center [NCGC]
U.S. Environmental Protection Agency [EPA]
National Institutes of Environmental Health Sciences [NIEHS]
National Toxicology Program [NTP]
U.S. Food and Drug Administration [FDA]
The Glucocorticoid receptor (GR) is one of the members of the nuclear receptor family of ligand-dependent transcription factors. GR plays a critical role in carbohydrate, protein and lipid metabolisms and programmed cell death. CellSensor GR-bla HeLa cell line (Invitrogen) contains a beta-lactamase reporter gene under the control of the glucocorticoid response element stably integrated into HeLa cells, a cervical cancer cell line that expresses glucocorticoid receptor. The activation of the reporter gene under culture conditions can be detected by fluorescence intensity. This cell line has been used to screen the Tox21 10K compound library and to identify the compounds that inhibit the GR signaling. The cytotoxicity of the Tox21 compound library against the GR-bla HeLa cell line was tested in parallel by measuring the cell viability using CellTiter-Glo assay in the same wells.
Tox21 Assay Protocol Summary:
The GR-bla HeLa cells were dispensed at 1500 cells/5 ul/well in 1536-well black wall/clear bottom plates using a Multidrop Combi (ThermoFisher Scientific, Waltham, MA) dispenser. After the assay plates were incubated at a 37 C/5% CO2 incubator for 4 hours, 23 nL of compounds dissolved in DMSO, positive controls or DMSO only was transferred to the assay plate by a pintool station (Kalypsys, San Diego, CA), followed by addition of 1 uL of dexamethasone (5 nM, final concentration in the well). The plates were incubated at 37 C for 18 hours. After 1 uL of LiveBLAzerTM B/G FRET substrate was added using a Flying Reagent Dispenser (Aurora Discovery, San Diego, CA), the plates were incubated at room temperature (RT) for 2 hours, and fluorescence intensity was measured by an Envision plate reader (PerkinElmer, Shelton, CT). After measurement of bla assay, 3 ul CellTiter-Glo (Promega, Madison, WI) was added to measure the cytotoxicity and the plates were then incubated at RT for 30 min. The luminescence was measured using a ViewLux (Perkin Elmer) plate reader.
% is scaled to controls: 0 for no effect and ±100 for the full control effect; potency is read from the fitted curve at half-maximal effect.

Compound | viability change, negative = cytotoxic | Potency
C=CCOC(=O)CCC1CCCCC1 | 10.7% | –
Cc1ccccc1S(=O)(=O)O | 17.1% [at 78.9 µM] | –
CC1=CC[C@H](C(C)C)C=C1 | -14.2% | –
CC1=CCCC(C)(C)C12CCC(C)O2 (stereo not given) | 6.58% | –
O=C(OCCc1ccccc1)c1ccccc1 | -1.38% | –
COc1ccnc(CS(=O)c2nc3ccc(OC(F)F)cc3[nH]2)c1OC (stereo not given) | -15.3% | –
COc1cc(C(=O)OCCCN2CCCN(CCCOC(=O)c3cc(OC)c(OC)c(OC)c3)CC2)cc(OC)c1OC | -4.98% | –
CCCn1cnc2c1c(=O)n(CCCCC(C)=O)c(=O)n2C | -0.747% | –
CC1=CC=C(C(C)C)CC1 | 0.253% | –
CC[N+](C)(CC)CCOC(=O)C(O)(c1ccccc1)C1CCCCC1 (stereo not given) | 8.22% | –
CC(=O)c1cccc([N+](=O)[O-])c1 | -9.71% | –
CCC(C)(C)CC | 8.25% [at 78.9 µM] | –
C#Cc1cccc(Nc2ncnc3cc(OCCOC)c(OCCOC)cc23)c1 | 11.8% | –
c1ccc(CNCCNCc2ccccc2)cc1 | -0.475% | –
NCC(=O)O | -0.435% | –
C[C@@H](c1ncncc1F)C(O)(Cn1cncn1)c1ccc(F)cc1F (stereo not given in full) | 1.51% | –
CN(C)C(=O)NC1(c2ccccc2)CCN(CC[C@@]2(c3ccc(F)c(F)c3)CN(C(=O)c3ccccc3)CCO2)CC1 | -3.18% | –
CC(C)Nc1ccc(NC(C)C)c2c1C(=O)c1ccccc1C2=O | -4.27% | –
C=CC(=O)OCCOc1ccccc1 | -15% | –
CCc1c(C(=O)NN2CCCCC2)nn(-c2ccc(Cl)cc2Cl)c1-c1ccc(Br)cc1 | – | 12.3 µM (active)

Compound | viability change, negative = cytotoxic | Potency
O=C1CCC(=O)O1 | -2.46% [at 78.9 µM] | –
CCCCCCCN | -6.71% [at 78.9 µM] | –
CC(=O)NO | -12.4% | –
C#C[C@]1(O)CC[C@H]2[C@@H]3CCc4cc(OC5CCCC5)ccc4[C@H]3CC[C@@]21C | -2.31% | –
C[N+]1(C)CCC(OC(=O)C(O)(c2ccccc2)C2CCCC2)C1 (stereo not given) | – | inactive
O=C1CCCCCCCCCCCC(=O)OCCO1 | 5.08% | –
CC(C)(C)OCC1CO1 (stereo not given) | 9.28% [at 78.9 µM] | –
NC(N)=NCCC[C@H](N)C(=O)O | -0.104% | –
CCO[C@H](Cc1ccc(OCCc2ccc(OS(C)(=O)=O)cc2)cc1)C(=O)O | 6.14% | –
CC1CCC(=O)C1=O (stereo not given) | 0.592% [at 78.9 µM] | –
C[N+]1(CC2COC(c3ccccc3)(C3CCCCC3)O2)CCCCC1 (stereo not given) | 22% | –
CCCCCC[C@@H](O)C/C=C\CCCCCCCC(=O)OC | 0.166% [at 78.9 µM] | –
NCC(=O)CCC(=O)O | 1.14% | –
COS(=O)(=O)C(F)(F)F | 12.8% [at 78.9 µM] | –
COc1cc(Cl)c(OC)cc1N | 3.47% | –
CCCCO | – | inactive
CCc1cc(C2=C(C(=O)O)N(c3ccccc3C(F)(F)F)S(=O)(=O)c3ccccc32)cc2c1OCO2 | 3.95% | –
COc1ccc(C(=O)N2CCN(CC(=O)N3CCOCC3)CC2)cc1 | -3.35% | –
CCCCC(CC)COC(=O)COc1ccc(Cl)cc1Cl (stereo not given) | -6.79% [at 78.9 µM] | –
O=C(O)c1ccc(-n2nc(-c3ccccc3O)nc2-c2ccccc2O)cc1 | -0.77% | –
